Bioassay records from PubChem BioAssay.
Fluor 339 460 = intrinsic fluorescence of library compounds, ex339/em460 – biochemical, MLSMR library, data from DPM-DC assay, artefact control, profiling panel; AID 709, 2007; fluorescence fold increase at 10 µM; actives 5.5% (n = 65,000); compound autofluorescence, ex339/em460 nm, NADH buffer; hits give high values; 1 = no-compound wells, NADH background;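 active = at 10 µM, mean starting fluorescence two-fold or more over control wells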;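 note: signal is the first read of a kinetic run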
NADH enzymes = inhibitors of PK/LDH coupling enzymes, profiling panel, artefact control, biochemical, MLSMR library | actives 0.02% (n = 65,000) | IC50, µM (top dose mostly 10 µM), inactives show at the top dose inhibition | coupled PK/LDH NADH assays, four targets;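 active = single-dose screening hits from any of four coupled enzyme assays that gave an IC50 when retested across doses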;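 note: the DPM-DC format reads NADH fluorescence rather than 340 nm absorbance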
A340 absorber = compound light absorbance at 340 nm, profiling panel, artefact control, biochemical, MLSMR library, data from PS, PMK, MK assays; compound absorbance at 340 nm, fold over control; fold change at 10 µM; 65,000 tested, under 10 active; AID 708, 2007;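 active = at 10 µM dose, initial 340 nm absorbance at least 2 fold that of control wells; inactive = change under 2 fold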;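 note: initial absorbance extrapolated from kinetic A340 decline of NADH oxidation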
DPM-DC inhibit = S. pneumoniae DPM-DC inhibitors, primary screen, biochemical, PK/LDH-coupled NADH fluorescence | diphosphomevalonate decarboxylase (Streptococcus pneumoniae D39) | purified DPM-DC | calls only at 10 µM | actives 0.49% (n = 65,000);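 active = the 320 compounds with the highest percent inhibition in the single-dose primary screen, excluding strongly autofluorescent ones, cut at about 32% in these data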;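 note: kinetic rate of NADH fluorescence loss reporting ADP formed by the decarboxylase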
MK inhibit = S. pneumoniae MK inhibitors, primary screen, biochemical, PK/LDH-coupled NADH absorbance | mevalonate kinase [Streptococcus pneumoniae D39] | purified MK, PK/LDH-coupled NADH absorbance 340 nm | inhibition, % at 10 µM | actives 0.48% (n = 65,000) | AID 555, 2006;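 active = ranked among the strongest by inhibition in the single 10 µM screen, a fixed top-ranked set picked for dose follow-up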
PMK inhibit = S. pneumoniae PMK inhibitors, primary screen, biochemical, mevalonate pathway, pilot trial included; phosphomevalonate kinase (Streptococcus pneumoniae D39); purified PMK, PK/LDH-coupled NADH absorbance 340 nm; inhibition, % at 10 µM; actives 0.49% (n = 65,000);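 active = top-ranked compounds by inhibition in the single 10 µM screen, taking a fixed number of the strongest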;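 note: 0% = full reaction with DMSO carrier and 100% = background rate without enzyme reaction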
An asterisk follows results filed as active; i = inactive; nt = no result shown; + = active, no number; [ ] = dose if it differs, or a comment. Most compounds without a hit are left out; they make up all but 6.5% or so of the library.

SMILES	Fluor 339 460	NADH enzymes	A340 absorber	DPM-DC inhibit	MK inhibit	PMK inhibit
CCN1CCN(Cc2ccc(NC(=O)Nc3ccc(SC)cc3)cc2)CC1	1.1	2%	1	i	10	7
CCC(=O)N(Cc1ccco1)c1nc(-c2ccccc2)cs1	1	9%	1	i	0	27*
CC(=C/C(=O)O)/C=C/c1cccs1	1	9%	1.1	i	12	12
COc1ccc(-c2cc(C(F)(F)F)nc(NC3CCCC3)n2)cc1OC	1.6	2%	1.1	i	6	0
COc1ccc2cc(C#N)c(NC(C)C)nc2c1	2.6*	3%	1	nt	9	8
CCN=C1SC(CC(=O)Nc2sc3c(c2C#N)CCCC3)C(=O)N1CC (stereo not drawn)	1.1	1%	1	i	4	0
Cc1cc(=O)oc2c(CN3CCCCC3)c(O)c(Cl)cc12	2.4*	6%	1.1	nt	12	0
CC(C)C(=O)Nc1ccc(-c2nc3cccnc3o2)cc1	2.5*	4%	1.1	nt	7	12
Cc1sc2ncnc(-n3cnc4ccccc43)c2c1C	2*	6%	1	i	9	5
N#Cc1nc(-c2ccccc2F)oc1NCc1ccccc1	2.1*	3%	1.1	nt	4	2
O=C(C1CCCN(Cc2ccncc2)C1)N1CCc2ccccc2C1 (stereo not drawn)	1.1	14%	1	i	32	10
O=C1c2ccccc2NC(c2ccc(F)cc2)N1Cc1ccco1 (stereo not drawn)	3.8*	5%	1.1	nt	5	4
COc1ccc(OC)c2c1CCC2=O	2.3*	4%	1	nt	8	0
CCOc1cc(C)nc(N2CCN(C3CCCCC3)CC2)n1	1	4%	1	i	0	12
Cc1ccc(Cc2c(C)nc3c(C(=O)O)cnn3c2C)cc1	1.6	5%	0.99	i	3	16
C=C(C)COc1ccc2c(C)c(CC(=O)OC)c(=O)oc2c1C	3.8*	1%	1.1	nt	2	0
COc1cccc(CC(NC(C)=O)C(=O)NC2CCN(c3nc(C)cc(C)c3C#N)CC2)c1OC (stereo not drawn)	3*	17%	1.1	i	9	12
Cc1c(C)c2cc(Cl)c(O)c(CN3CCN(C)CC3)c2oc1=O	2.3*	4%	1.1	nt	2	5
Cc1nn(C)cc1CNC(=O)CCC(=O)O	1	3%	0.99	i	9	1
Oc1ccccc1-c1nnc(-c2ccc(C(F)(F)F)cc2)o1	2.5*	17%	1	i	0	22
COc1cccc(/C=N\n2c(C)nnc2C)c1OC	1.1	16%	1	+	5	0
N#Cc1nc(-c2ccc(Cl)cc2)oc1NCc1ccco1	2.1*	4%	1.1	nt	4	3
CCn1c(=O)c2cc(C(=O)N3CCN(C(=O)c4ccco4)CC3)sc2c2ccccc21	2.1*	3%	1.1	nt	0	6
COCCCNC(=O)c1c(N)n(/N=C/c2cccs2)c2nc3ccccc3nc12	2.3*	3%	1.1	nt	0	6
Cc1csc(C(C#N)C(=O)c2ccc(S(=O)(=O)N3CCCC3)cc2)n1 (stereo not drawn)	0.99	8%	1.1	i	0	25*
SMILES	Fluor 339 460	NADH enzymes	A340 absorber	DPM-DC inhibit	MK inhibit	PMK inhibit
COc1ccc(C(=O)N2CCN(C(=O)CC(C)C)CC2)cc1OC	1.1	4%	1	i	5	6
CC1=C(C(=O)OCC2CCCO2)C(c2ccccc2OC(C)C)C2=C(CC(c3ccco3)CC2=O)N1 (stereo not drawn)	3.3*	6%	1	nt	4	8
O=C(Cn1nc(C(F)(F)F)c2c1CCCC2)Nc1ccc2c(c1)OCO2	1	5%	1	i	0	16
COC(=O)c1[nH]c2ccc(C)cc2c1NC(=O)CN1CCC(C)CC1	1.8	4%	0.99	i	9	0
Cc1nc(NC2=NCN(CCCN3CCOCC3)CN2)nc2c(C)cccc12	1.1	4%	1	i	7	15
COC(=O)c1[nH]c(C)c(/C(O)=C2\C(=O)C(=O)N(CCN(C)C)C2c2ccc(OC)cc2)c1C (stereo not drawn)	1.1	10%	1.1	i	12	17
CCOC(=O)c1cc2c(=O)n3cccc(C)c3nc2n(CCc2ccccc2)c1=N	2.3*	3%	0.98	+[fluoresces]	4	5
CN(C(=O)c1cnccn1)c1nnc(-c2cccnc2)s1	1.3	11%	1	i	3	30*
CC(OC(=O)c1ccccc1NCc1ccco1)C(=O)Nc1ncc(Cl)cc1Cl (stereo not drawn)	2.2*	2%	1.1	nt	3	0
NS(=O)(=O)c1ccc(CCNC(=O)CNC(=O)C2CCCCC2)cc1	1.1	2%	1	i	0	7
Cc1ccc(OCc2nc(C#N)c(NCc3ccco3)o2)cc1	1.1	7%	1	i	5	16
Cc1cc(C)c2c(=O)n(CC(=O)NCCCN3CCN(c4ccccc4F)CC3)sc2n1	1.3	11%	1	+	27	8
O=C(NCc1cccs1)c1cc2c(s1)-c1ccccc1OC2	2.4*	4%	1	nt	5	1
CCOc1ccccc1NC(=O)N1CCC(n2nnc3cc(C)ccc32)CC1	1.1	7%	1	i	8	13
O=C(Cc1ccccc1)N1CCCC(c2nc(-c3cccs3)no2)C1 (stereo not drawn)	1	2%	1	i	3	8
c1ccc2c(c1)ncn2Cc1nnc2sc(-c3ccc4c(c3)OCO4)nn12	3.8*	12%	1.1	nt	8	15
Cc1cc2oc(=O)cc(CN3CCCCC3)c2cc1C(C)C	1.1	2%	1	i	0	11
Cc1ccc(OCc2nc(C#N)c(NCCCn3ccnc3)o2)cc1	0.96	9%	0.99	i	7	16
COc1ccc(C(=O)c2oc3ccc(OC)cc3c2N)cc1	1.8	8%	1.1	i	7	1
CCOC(=O)N1CCN(C(=O)CN(Cc2ccccc2)S(=O)(=O)c2ccc(OC)c(C)c2)CC1	1	4%	0.99	i	+	0
O=C(NCc1ccco1)c1cnn2c(C(F)(F)F)cc(-c3cccs3)nc12	2.3*	8%	1.1	i	10	7
